A selection: hits, their analogues and other compounds. The true share with any hit is near 13%.
USP28 block = inhibitors of human USP28 deubiquitinase; purified USP28, Ub-rhodamine cleavage fluorescence, 30 min; actives 3% (n = 47,000); inhibition, % at 25 µM; AID 1645857, 2021
USP30 block = inhibitors of human USP30 deubiquitinase; Ubiquitin carboxyl-terminal hydrolase 30 (Homo sapiens), Q70CQ3; purified USP30, Ub-rhodamine cleavage fluorescence; inhibition, % at 25 µM; actives 5.3% (n = 47,000); AID 1645860, 2021
Target sequence (Q70CQ3 whole entry, looked up): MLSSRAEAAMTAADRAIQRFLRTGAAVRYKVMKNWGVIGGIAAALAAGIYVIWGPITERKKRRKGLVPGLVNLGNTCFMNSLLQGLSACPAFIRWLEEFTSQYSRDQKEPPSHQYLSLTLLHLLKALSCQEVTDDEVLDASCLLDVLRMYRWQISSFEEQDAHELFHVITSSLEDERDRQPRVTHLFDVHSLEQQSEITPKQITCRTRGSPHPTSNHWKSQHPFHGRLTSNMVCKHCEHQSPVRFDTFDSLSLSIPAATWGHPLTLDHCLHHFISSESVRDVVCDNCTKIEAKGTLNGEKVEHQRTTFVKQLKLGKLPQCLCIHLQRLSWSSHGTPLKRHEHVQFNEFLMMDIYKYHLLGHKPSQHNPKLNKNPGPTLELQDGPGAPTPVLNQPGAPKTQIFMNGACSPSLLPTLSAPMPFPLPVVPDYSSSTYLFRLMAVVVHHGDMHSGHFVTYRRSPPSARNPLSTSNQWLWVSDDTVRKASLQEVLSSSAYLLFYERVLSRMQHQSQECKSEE
USP8 block = inhibitors of human USP8 deubiquitinase; Ubiquitin carboxyl-terminal hydrolase 8 (Homo sapiens), P40818; purified USP8, Ub-rhodamine cleavage fluorescence, 30 min; inhibition, % at 20 µM; actives 4.2% (n = 47,000)
USP17 inh = inhibitors of human USP17 deubiquitinase; purified USP17, Ub-rhodamine cleavage fluorescence, 3 h; actives 6.5% (n = 47,000); Ubiquitin carboxyl-terminal hydrolase 17-like protein 5 (Homo sapiens), A8MUK1; inhibition, % at 50 µM
A number is an active result; - = inactive; . = not tested or not shown. Rule as the data show it: active = inhibition above about 30%; inactive = the rest.

SMILES | USP28 block | USP30 block | USP8 block | USP17 inh
O=C1COc2ccc(Br)cc2CN1Cc1ccccc1F | 39.9 | - | - | -
O=C(NCc1ccccc1F)c1nc(CS(=O)(=O)c2ccccc2)no1 | - | - | - | -
CC1(C)Cc2nc(N3CCCC3)ncc2C(NC(=O)C2CCCCC2)C1 (configuration not stated) | - | - | - | -
COc1ccc(-c2c(C(=O)O)sc3c2NC(=O)CC3c2cc(F)ccc2F)cc1 (configuration not stated) | - | 35 | - | -
Cc1nc(NC(=O)c2nnn(-c3ccc(Cl)cc3)n2)sc1C(=O)N(C)C | - | - | - | -
Cc1nc(-c2ccc(C)c(S(=O)(=O)NCC(=O)Nc3cc(Cl)ccc3C)c2)no1 | - | - | - | -
COc1cccc2cc(C(=O)Nc3nc(-c4ccncc4)cs3)oc12 | - | 31.1 | 48.7 | 31.3
CCOc1ccc(NC(=O)COC(=O)C2(c3ccc(F)cc3)CCCC2)cc1 | - | - | - | -
CCCCCNc1ncnc2c1CN(C1CCNC1)C(=O)CN2C (configuration not stated) | - | - | - | -
O=C(Cn1c(=O)[nH]c2c(-c3ccccc3F)c[nH]c2c1=O)NC1CCCCC1 | - | - | 34 | -
Cc1ccc(NC(=O)c2cc(-c3ccccc3)c(N3CCOCC3)s2)cc1 | - | - | - | -
Cc1nn(-c2ccccc2)c2c1[C@@H](c1ccc3c(c1)OCCO3)[C@H](NC(=O)c1ccccc1)C(=O)N2 | - | - | - | -
COc1ccc(CC(=O)Nc2ccc(-c3cn4ccsc4n3)cc2)cc1OC | - | - | - | -
COc1ccc(-n2nc(-c3nc(-c4cccc(OC)c4)no3)c3ccccc3c2=O)cc1 | - | - | - | -
Cc1c(NC(=O)Cc2cccs2)cccc1-n1cnnn1 | - | - | 51 | -
O=C(CCc1nc2cccnc2n1Cc1ccccc1)NCCc1ccc(Cl)cc1 | - | - | - | -
O=C(CCCc1nnc2c(=O)n(-c3cccc(F)c3)ccn12)NCc1ccc(F)cc1 | - | - | 47.7 | -
CN1CC(=O)N(C2CCNC2)Cc2c(NCc3ccc(Cl)cc3)ncnc21 (configuration not stated) | 31 | - | - | -
COc1cccc(NC(=O)N2CCCC2c2cc(C)no2)c1 (configuration not stated) | - | - | - | -
Cc1ccc(CNC(=O)CCC(=O)N2CCc3c(c(C(=O)N4CCCC4)nn3C)C2)cc1 | - | - | - | -
COc1cccc(C2C(C(=O)Nc3ccccc3)=C(C)Nc3ncnn32)c1OCc1ccccc1 (configuration not stated) | - | - | - | -
N#Cc1ccc(OCC(=O)Nc2ccc(-c3cn4ccsc4n3)cc2)cc1 | - | - | 46 | -
O=C(Cn1c(=O)n(Cc2ccccc2)c(=O)c2cc(Cl)ccc21)NCc1ccco1 | - | - | - | -
O=C(Nc1ccc2c(c1)OCCO2)c1ccc(N2CCCCC2)nn1 | 59 | - | - | -
Cc1cccc(-c2nn3c(NCC4CCCO4)cc(C)nc3c2C)c1 (configuration not stated) | - | - | - | -
SMILES | USP28 block | USP30 block | USP8 block | USP17 inh
CC1Oc2ccccc2C(=O)N(Cc2ccccc2)C1=O (configuration not stated) | 33 | 32 | - | -
O=C(Cn1c(=O)[nH]c2c(-c3ccccc3)c[nH]c2c1=O)NCc1ccco1 | . | . | - | 45
O=C(Cn1c(=O)[nH]c2c(-c3ccc(F)cc3)c[nH]c2c1=O)NCc1ccc(F)cc1 | - | - | 32 | -
CCOc1cccc2nnc(NC(=O)Nc3ccccc3CC)n12 | - | 54 | - | 56
O=C(CSc1ncccc1C(=O)Nc1ccnn1Cc1cccnc1)Nc1ccc2c(c1)OCO2 | - | - | 45 | -
N#Cc1cccc(Cn2c(-c3nc(-c4ccccc4)no3)cccc2=O)c1 | - | - | - | -
COc1ccccc1Oc1nc(-c2ccccc2)cc(C)c1S(C)(=O)=O | 37 | - | - | -
O=C(Cn1nc(-c2ccc3c(c2)OCCO3)ccc1=O)Nc1ccc(Oc2ccccc2)cc1 | - | - | - | 31
O=C(Cn1c2ncccc2c(=O)n1-c1ccccc1)NCc1ccc(Cl)cc1 | - | - | - | -
CCOc1cccc2cc(-c3cc(=O)oc4cc(OC)ccc34)oc12 | - | - | 51 | -
COc1ccc(-c2cc(C(=O)NCc3ccccn3)c3ccccc3n2)cc1OC | - | - | - | -
Cc1ccc(S(=O)(=O)c2nnn3c2nc(NCc2ccc(F)cc2)c2ccccc23)cc1C | - | - | 51 | -
O=C(CSc1nccn1-c1cccc(C(=O)Nc2ccccc2)c1)Nc1ccccc1F | - | - | 51 | -
Cc1noc(-c2cc(=O)n(CC(=O)NCc3ccccc3F)c3ccccc23)n1 | - | 46 | - | 58
COc1cccc(NC(=O)N2CCN(C3=CC4=NC(C)CN4C=N3)CC2)c1 (configuration not stated) | - | - | - | -
CCCCc1nc2sc3c(SCC(=O)Nc4ccc(OC)cc4)ncnc3c2c2c1CCC2 | - | 47.6 | - | -
CCCCc1nc(SCC(=O)Nc2ccc(Br)cc2)c2c3c(sc2n1)COC(C)(C)C3 | - | - | - | -
O=C(CCn1cnc2ccccc2c1=O)Nc1ccc(Cl)cc1 | - | - | - | 40
O=C(c1ccc2ccccc2n1)N1CCCC(Cc2cc(-c3ncc[nH]3)ncn2)C1 (configuration not stated) | - | - | - | -
CCc1nc2ccc(C(=O)NCc3ccc(OC)cc3)cc2nc1CC | - | - | - | -
CC(=O)c1cccc(NC(=O)c2ccc(-c3noc(C)n3)cc2)c1 | 30 | - | - | -
O=C(COC(=O)c1ccc(CN2CCCC2=O)cc1)c1ccc2c(c1)OCCO2 | 90 | - | - | -
Cc1sc2ncn(CC(=O)Nc3ccccc3)c(=O)c2c1C | - | - | - | 39.4
CCCc1nc2sc3c(NC4CCCCC4)ncnc3c2c2c1CCC2 | 74.8 | - | - | -
O=C1c2ccccc2C2(CCCC2)C(=O)N1Cc1ccccc1 | - | - | 49 | 33
SMILES | USP28 block | USP30 block | USP8 block | USP17 inh
Cc1ccc(CN2C(=O)CCc3c(C)nc(C4CCCN4C(=O)c4ccccn4)nc32)cc1 (configuration not stated) | - | - | - | -
COc1ccc(C2CCCN2Cc2nc(N)nc(Nc3ccc(C)cc3)n2)c(OC)c1 (configuration not stated) | - | - | - | -
COc1cccc(CNC(=O)CCCc2nnc3c(=O)n(-c4cccc(F)c4)ccn23)c1 | - | - | - | -
O=C(Nc1ccc(-c2noc(C3CCC3)n2)cc1)N1CCN(c2ccccc2)CC1 | - | - | - | -
COc1ccc(-c2cc(-c3nnc(COC(=O)CC4CCCC4)o3)c3ccccc3n2)cc1OC | - | - | 64.2 | -
O=C(COc1cccc(Cl)c1)N1CCSc2ccccc21 | 39.2 | 35.9 | - | -

Assay outcomes from PubChem BioAssay.
